# Compound activity (PubChem)
# Anthrax LF prot: inhibitors of Bacillus anthracis lethal factor protease; P15917; multiplex microsphere protease cleavage assay, LF; inhibition, % at 10 µM; actives 0.12% (n = 360,000); also: plate controls were buffer without enzyme for full effect and enzyme alone for no effect
# Target sequence (P15917 whole entry, looked up): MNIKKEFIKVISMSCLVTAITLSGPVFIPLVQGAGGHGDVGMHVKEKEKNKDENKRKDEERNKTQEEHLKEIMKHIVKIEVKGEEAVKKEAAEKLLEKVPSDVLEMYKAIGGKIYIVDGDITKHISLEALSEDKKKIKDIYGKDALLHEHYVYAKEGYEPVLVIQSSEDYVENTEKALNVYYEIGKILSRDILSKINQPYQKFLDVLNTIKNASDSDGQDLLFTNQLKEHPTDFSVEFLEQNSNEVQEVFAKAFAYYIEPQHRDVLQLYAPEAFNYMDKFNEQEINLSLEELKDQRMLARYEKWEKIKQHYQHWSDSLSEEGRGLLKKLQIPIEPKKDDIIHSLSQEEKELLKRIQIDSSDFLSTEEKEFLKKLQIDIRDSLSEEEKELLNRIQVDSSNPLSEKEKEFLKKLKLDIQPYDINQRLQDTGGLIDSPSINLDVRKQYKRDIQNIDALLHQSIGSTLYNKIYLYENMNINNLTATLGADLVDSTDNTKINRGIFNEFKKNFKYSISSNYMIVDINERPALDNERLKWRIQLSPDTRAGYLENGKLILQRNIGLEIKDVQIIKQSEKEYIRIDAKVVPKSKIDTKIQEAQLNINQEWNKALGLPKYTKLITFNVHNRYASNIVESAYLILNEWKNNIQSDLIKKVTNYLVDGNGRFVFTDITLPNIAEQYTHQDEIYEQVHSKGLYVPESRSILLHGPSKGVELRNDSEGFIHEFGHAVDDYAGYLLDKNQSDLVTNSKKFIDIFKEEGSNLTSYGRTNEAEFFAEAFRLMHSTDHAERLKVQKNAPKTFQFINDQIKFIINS
# BoNT A protease: inhibitors of Botulinum neurotoxin A light chain protease; actives 0.17% (n = 360,000); inhibition, % at 10 µM; multiplex microsphere protease substrate cleavage, flow cytometry; also: plate controls were buffer without enzyme for full effect and enzyme alone for no effect
# Autofluor counter: flagged as autofluorescent in microsphere protease counterscreen | compound autofluorescence counterscreen, microsphere flow cytometry; stronger effect = higher value | fluorescence intensity (test concentration not listed) | actives 3.1% (n = 360,000); in the data active = fluorescence intensity above about 16000; inconclusive = no clear call, values can overlap the other calls
# MazF activator: activators of E. coli MazEF toxin-antitoxin RNase; P0AE70; activation, % at 20 µM; AID 504720; FAM/BHQ RNA-DNA oligo cleavage fluorescence, 5 h; actives 0.32% (n = 350,000); in the data active = activation above about 50%
# BoNT F protease: BoNT F light chain protease inhibition | Multiplex microsphere protease cleavage assay, flow cytometry | inhibition, % at 10 µM | actives 0.22% (n = 360,000) | AID 588497; in the data active = inhibition above about 35%, passing the limit was not always enough; inconclusive = no clear call, values can overlap the other calls; also: plate controls were buffer without enzyme for full effect and enzyme alone for no effect
# SSB-PriA inh: inhibitors of Klebsiella pneumoniae PriA binding to SSB C-terminal tail | AlphaScreen SSBct-PriA binding, biotinylated peptide | inhibition, % at 33 µM | actives 0.6% (n = 430,000); in the data active = inhibition mostly above about 37%, no sharp cut-off; inactive = mostly below about 20%;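 also: plate controls were negative control peptide for no effect and reference peptide for full effect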
# An asterisk follows results filed as active; ? = inconclusive; · = no result given. Most compounds without a hit are left out; they make up all but 3.3% or so of the library. Rule as the data show it, unless noted: active = inhibition above about 30%; inconclusive = no clear call, values can overlap the other calls; inactive = below that.
SMILES,Anthrax LF prot,BoNT A protease,Autofluor counter,MazF activator,BoNT F protease,SSB-PriA inh
COc1ccc(C(O)=C(C#N)c2nc3ccccc3n2C)cc1OC,·,·,·,·,·,-20
Cc1nc(-c2ccccc2Cl)sc1CNS(=O)(=O)CCOc1ccc(F)cc1,·,·,·,·,·,-35
O=C(CSC1=NNC(c2ccccn2)S1)Nc1ccccc1 (configuration not stated),-6,3,3225,7,?,87*
COc1cc2c(cc1OC)-c1c(OC)c(OC)cc3c1[C@H](C2)N(C)CC3,-16,1,3037,5,-31,73*
COc1ccc(OC)c2sc(NNC(=O)c3ccc(S(=O)(=O)N(C)C)cc3)nc12,·,·,·,·,·,42*
O=C(NCc1nnnn1C1CCCCC1)c1cccs1,·,·,·,·,·,-2
O=C(O)C1CCCCC1C(=O)NCc1ccccc1 (configuration not stated),-1,1,5715,-8,2,-11
O=C(NCCNC(=O)c1cc(OCC(F)(F)F)ccc1OCC(F)(F)F)Nc1cccc(C(F)(F)F)c1,0,?,24354*,-2,-8,-32
CCCCOc1nc(N)nc(-c2ccccc2)n1,0,0,22127*,3,-3,-7
Cc1ccc(S(=O)(=O)N2CCCC2C(=O)Nc2nc3ccccc3s2)cc1 (configuration not stated),-5,0,20751*,1,-3,5
O=C(CSc1ccc(-c2ccccn2)nn1)Nc1ccc(F)cc1F,2,1,5995,10,-4,11
Cc1cc(=O)n2c(-c3cccc(NC(=O)c4ccc5ccccc5n4)c3)csc2n1,·,·,·,·,·,-13
Cc1nnsc1C(=O)Nc1ccc(F)cc1,·,·,·,·,·,-36
O=C(Nc1ccccc1F)c1cc2nc(C(F)F)cc(C(F)F)n2n1,-2,-6,21540*,-5,-7,-8
O=C(NCC(c1cccnc1)N1CCc2ccccc2C1)C(=O)Nc1ccc(F)c(Cl)c1 (configuration not stated),·,·,·,·,·,-11
CCc1ccc(S(=O)(=O)NCCN2CCN(c3ccccc3F)CC2)cc1,·,·,·,·,·,-15
CCS(=O)(=O)c1ccc(CC(=O)Nc2nc(-c3ccc(Br)s3)cs2)cc1,·,·,·,·,·,6
O=C(NN=Cc1c(O)ccc2ccccc12)c1ccc(S(=O)(=O)N2CCCCC2)cc1,·,·,·,·,·,2
Cc1ccc(OCc2nc(-c3ccccn3)n[nH]2)cc1,5,-1,2617,11,-13,109*
Cc1ccc(OC2CCCN(C(=O)N3CCOCC3)C2)nn1 (configuration not stated),·,·,·,·,·,-3
Cc1nc2nc(Cc3ccccc3)[nH]n2c(=O)c1Cc1ccccc1,-5,-4,4953,-7,-43,0
O=C(CN(C(=O)Cn1nnc(-c2ccccc2F)n1)c1cccc2c1CCCC2)NCc1ccccc1,-12,?,?,-1,?,-11
CCCS(=O)(=O)N1CCCC(c2nnc(C)s2)C1 (configuration not stated),·,·,·,·,·,6
Cc1ccc2c(c1)NCCO2,-6,?,23601*,-6,-1,16
Cc1ccc(O)c(CNc2nc3ccccc3n2C(C)C)c1,-2,-2,3526,6,38*,-10
SMILES,Anthrax LF prot,BoNT A protease,Autofluor counter,MazF activator,BoNT F protease,SSB-PriA inh
COc1ccc(S(=O)(=O)NCc2ccco2)cc1C(=O)N1CCCCC1,0,1,3407,7,4,-12
O=S(=O)(c1ccc2c(c1)OCCO2)N1CC[C@H](n2ccnn2)C1,·,·,·,·,·,-11
Clc1ccc(Cn2c(-c3cccnc3Cl)nc3ccccc32)c(Cl)c1,-1,?,21985*,-9,2,-6
COCCCn1c(=C(C#N)C(=O)NCCOC)s/c(=C/c2ccccc2OC(F)F)c1=O,·,·,·,·,·,-3
O=C(Nc1ncn[nH]1)c1ccc(-n2cncn2)nn1,·,·,·,·,·,-15
COc1ccc2sc(Nc3cc(C)ccc3C)nc2c1,·,·,·,·,·,3
C#CCn1c(S(=O)(=O)Cc2ccccc2Cl)nc(-c2ccccc2)c1-c1ccccc1,-4,-1,11876,-8,-14,-13
COc1cccc(-c2nnc3ccc(OCCNC(=O)COc4ccc(F)cc4)nn23)c1,·,·,·,·,·,-2
CCN1/C(=C/C=C/c2sc3ccccc3[n+]2CC)Sc2ccccc21,-192,32*,1601,-457,-159,·
O=S(=O)(Cl)/C=C/c1ccccc1,·,·,·,·,·,5
COc1ccc(-c2cc3c(SCC(=O)NCCc4ccccc4)nccn3n2)cc1,·,·,·,·,·,-21
CCc1c(C)sc(NC(=O)Cn2nc(C(F)(F)F)c3c2CCCC3)c1C#N,1,2,22610*,3,3,0
CCC(C)(C(=O)NC1CCCCC1)N(CC1CCCO1)C(=O)c1ccccn1 (configuration not stated),2,-4,25517*,3,-8,-12
Cc1cc(C(=O)Nc2nc(-c3ccc(C(C)C)cc3)cs2)on1,·,·,·,·,·,-1
Cn1c(=O)c2c(nc(Br)n2CCSc2nnnn2-c2ccccc2)n(C)c1=O,0,-2,20475*,0,-2,-23
COCCN1CCCc2ccc(NS(=O)(=O)c3ccc(OCC(C)C)cc3)cc21,·,·,·,·,·,39*
COc1ccc(CCNC(=O)Cn2nnc(-c3cccc(OC)c3OC)n2)cc1OC,-2,-1,22884*,7,-3,-10
C(/C=C/c1ccccc1)=NN1CCN(c2ccccn2)CC1,·,·,·,·,·,16
CCOC(=O)c1c(/N=C/c2c(O)n(-c3ccc(F)cc3)c(=S)[nH]c2=O)sc2c1CCCC2,56*,101*,11434,-136,43*,·
CC(=O)Nc1nc(C)c(Oc2ccccc2)c(=O)[nH]1,-12,2,20911*,-1,3,-6
O=C(O)C1CC(=O)N(c2ccc(OCc3ccc(Br)cc3)cc2)C1 (configuration not stated),18,0,3344,7,-3,5
COc1ccc(SCCC(=O)Nc2ccc3sccc3c2)cc1,·,·,·,·,·,43*
Clc1ccccc1OCCn1ccnc1,2,0,20725*,-3,3,-9
Cc1ccc(C)c(C2C(=O)c3ccccc3C2=O)c1,-1,0,5703,1,-3,-5
COc1cc(C)c(Br)cc1S(=O)(=O)NCCC1=CCCCC1,·,·,·,·,·,2
SMILES,Anthrax LF prot,BoNT A protease,Autofluor counter,MazF activator,BoNT F protease,SSB-PriA inh
CN(c1ccccc1C(=O)Nc1ccc(S(=O)(=O)N2CCCCC2)cc1)S(C)(=O)=O,1,-2,20379*,2,-7,4
Cc1nc(SCC(=O)NC(C)c2ccccc2)c2oc3ccccc3c2n1 (configuration not stated),-2,0,19999*,-32,1,-17
O=C(O)c1ccccc1-c1ccccc1C(=O)NCc1ccco1,-11,-1,6847,5,-8,-17
O=c1c2nnn(Cc3cccc(F)c3)c2ncn1Cc1nc(-c2ccc(F)c(Br)c2)no1,·,·,·,·,·,2
COc1ccc(Cn2cc3c(-c4ccc(F)cc4)nnc-3c3cc(OC)c(OC)cc32)cc1,-6,4,6100,558*,-22,-9
Cc1ccc(C(O)c2ccncc2)cc1 (configuration not stated),-13,8,17116*,2,9,-30
C=CCn1c(C(CCC(C)C)CC(C)(C)O)n[nH]c1=S (configuration not stated),0,-4,24772*,-2,-6,2
COc1ccc(CC(=O)NNC(=O)CCC(=O)Nc2cc(C)ccc2C)cc1,2,0,4875,3,3,-6
